nsP2pro primary – inhibitors of chikungunya virus nsP2 protease; 31,000 compounds, 1.1% hits; Potency, µM (series often up to 24.9 µM), for inactives: top-dose activity change, negative = inhibition, usual class: inhibitors; Q8JUX6; FRET peptide cleavage, nsP2pro, fluorescence 1 h; note: nearly all actives have a fitted effect of over 60% in size
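Enzyme 150 nM, substrate 2.5 uM (both final); Tris-HCl 10 mM pH 8.0 + 0.01% Tween 20; cpd up to 25 uM, 7 pts; 15 min preinc., 1 h RT; fluorescence ex 525/em 598.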
CHIKV nsP2 cell – cell-based CHIKV nsP2 protease inhibition, secondary | shares compounds with nsP2pro primary | cell-based CHIKV nsP2 protease reporter assay | Potency, µM (highest dose often 51.1 µM), for the others: at the highest dose activity change, negative = inhibition, hits mostly inhibitors | 450 compounds, 10% hits | AID 1964100; note: nearly all actives have a fitted effect of over 70% in size
Target sequence (Q8JUX6 220-798 limits assumed): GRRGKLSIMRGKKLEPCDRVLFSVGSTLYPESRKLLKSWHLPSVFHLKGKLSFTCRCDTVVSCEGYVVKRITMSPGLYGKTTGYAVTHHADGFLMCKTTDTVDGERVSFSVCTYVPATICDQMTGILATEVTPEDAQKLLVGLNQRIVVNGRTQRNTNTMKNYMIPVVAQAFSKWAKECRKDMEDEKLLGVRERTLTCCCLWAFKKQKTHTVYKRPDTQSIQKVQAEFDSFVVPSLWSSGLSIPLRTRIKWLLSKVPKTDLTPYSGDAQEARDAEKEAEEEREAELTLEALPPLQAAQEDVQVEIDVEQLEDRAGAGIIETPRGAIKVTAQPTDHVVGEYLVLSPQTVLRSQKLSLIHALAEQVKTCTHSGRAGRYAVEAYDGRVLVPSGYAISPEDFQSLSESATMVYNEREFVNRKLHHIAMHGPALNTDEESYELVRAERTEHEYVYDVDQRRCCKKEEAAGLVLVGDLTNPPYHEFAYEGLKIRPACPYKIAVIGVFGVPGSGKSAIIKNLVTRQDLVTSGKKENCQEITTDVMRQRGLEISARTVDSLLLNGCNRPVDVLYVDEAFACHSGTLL
CHIKV NSP2 FL – selectivity test for CHIKV nsP2 protease inhibitors: full-length NSP2 | shares compounds with nsP2pro primary | Full-length CHIKV NSP2 protease enzymatic counterscreen | Potency, µM (series often up to 50.7 µM), for the others: at the highest dose activity change, negative = inhibition, actives largely listed as inhibitors | 410 compounds, 39% hits | AID 1964101; note: nearly all actives have a fitted effect of over 65% in size
Furin counterscr – inhibits human furin in a CHIKV nsP2 protease selectivity counterscreen; shares compounds with nsP2pro primary; AID 1964102; 410 compounds, 6% hits; Recombinant human furin enzymatic counterscreen, fluorogenic substrate; Potency, µM (highest dose often 50.6 µM), for the others: top-dose activity change, negative = inhibition, hits mostly inhibitors
nsP2 NS23 pep – blocks CHIKV nsP2 protease cleavage of endogenous NS2/3 peptide; shares compounds with nsP2pro primary; 410 compounds, 34% hits; Purified CHIKV nsP2 protease, endogenous NS2/3 peptide cleavage; Potency, µM (series often up to 51 µM), inactives show at the highest dose activity change, negative = inhibition, actives largely listed as inhibitors; AID 1964103; note: nearly all actives have a fitted effect of over 55% in size
Papain counter – selectivity counter-screen for CHIKV nsP2 protease inhibitors: papain; shares compounds with nsP2pro primary; purified papain protease activity, enzymatic inhibition; Potency, µM (titrated, usually from 51 µM), inactives show at the highest dose activity change, negative = inhibition, hits mostly inhibitors; 410 compounds, 5% hits; AID 1964104
nsP2pro conf qHTS – CHIKV nsP2 protease inhibition, confirmatory qHTS; shares compounds with nsP2pro primary; AID 1964105; 410 compounds, 43% hits; CHIKV nsP2 protease enzymatic activity, qHTS; Potency, µM (top dose mostly 25.5 µM), inactives show at the highest dose activity change, negative = inhibition, most hits filed as inhibitors; note: nearly all actives have a fitted effect of over 75% in size
HCV NS3 counter – HCV NS3/4A protease inhibition, counterscreen; shares compounds with nsP2pro primary; HCV NS3/4A protease biochemical counterscreen; Potency, µM (doses to about 50.9 µM), most hits filed as inhibitors; 410 compounds, 20% hits; note: nearly all actives have a fitted effect of over 55% in size
The depositor's hits bear a star; i = inactive; u = inconclusive. The entries come from a sample that favours hits as a whole. Calls come from the whole dose curve. % is set by controls: 0 for no effect and ±100 for the full control effect; potency is the fitted concentration of half-maximal effect.

SMILES	nsP2pro primary	others
Brc1ccc(CN2CCc3nc(N4CCN(c5ncccn5)CC4)ncc3C2)cc1	33%
O=C(c1ccccc1)N(Cc1ccco1)Cc1cccs1	-22%
COc1ccc(-c2cc3n(n2)CCCN(C(=O)c2cc(CN4CCOCC4)on2)C3)cc1	16%
O=C(Nc1cncc(Cc2ccccc2)c1)c1ccc(-c2cccc([N+](=O)[O-])c2)o1	-12%
C/C(=N\N=C(N)N)c1ccc(NC(=O)Nc2ccc(/C(C)=N/N=C(N)N)cc2)cc1	8.8µM*	CHIKV nsP2 cell=6%;CHIKV NSP2 FL=16µM*;Furin counterscr=16µM*;nsP2 NS23 pep=29µM*;Papain counter=u;nsP2pro conf qHTS=9µM*;HCV NS3 counter=18µM*
CC(=O)NCCC(=O)N1CCC2(CC1)CC(NC(C)=O)c1ccccc12 (stereo not drawn)	-13%
COc1ccc(C(=O)N2CCC(C(=O)Nc3ccc(Cl)cc3)CC2)cc1	-16%
OCC=Cc1ccccc1	1%
COc1cccc(C(=O)CCN[C@@H](C)[C@H](O)c2ccccc2)c1	1.6µM*	CHIKV nsP2 cell=54%;CHIKV NSP2 FL=5.8µM*;Furin counterscr=-4%;nsP2 NS23 pep=10µM*;Papain counter=-3%;nsP2pro conf qHTS=1.3µM*;HCV NS3 counter=i
C1Cc2[nH]nc(-c3nn[nH]n3)c2C1	8.8µM*	CHIKV nsP2 cell=-7%;CHIKV NSP2 FL=9.2µM*;Furin counterscr=u;nsP2 NS23 pep=u;Papain counter=-29%;nsP2pro conf qHTS=6.3µM*;HCV NS3 counter=i
COc1ccc(NCc2cc3cc4c(cc3n(CC(=O)Nc3ccc(C)cc3C)c2=O)OCO4)cc1	u	CHIKV nsP2 cell=4%
COc1nc2ccc(Br)cc2cc1[C@@H](c1ccccc1)[C@@](O)(CCN(C)C)c1cccc2ccccc12	1.2µM*	CHIKV nsP2 cell=u;CHIKV NSP2 FL=u;Furin counterscr=-13%;nsP2 NS23 pep=u;Papain counter=-25%;nsP2pro conf qHTS=7.1µM*;HCV NS3 counter=i
CCCNC(=O)CN1CCN(c2ccc(NC(=O)c3ccc(OC)cc3)cc2C(=O)O)CC1	4.5µM*	CHIKV nsP2 cell=u;CHIKV NSP2 FL=4.1µM*;Furin counterscr=u;nsP2 NS23 pep=13µM*;Papain counter=2%;nsP2pro conf qHTS=7.1µM*;HCV NS3 counter=2.9µM*
CCCCc1ccc(NC(C)=O)c(C)c1	-22%
CN(C)[C@@H]1C(=O)C(C(N)=O)=C(O)[C@@]2(O)C(=O)C3=C(O)c4c(O)c(NC(=O)CN5CCCC5)cc(F)c4C[C@H]3C[C@@H]12	-18%
O=[S+]([O-])(Nc1ccc(-c2nc3ccccc3[nH]2)cc1)c1ccc2c(c1)CCO2	-13%
Fc1cc(Nc2nc(-c3ccncc3)nc3ccccc23)ccc1-c1cccc(OC(F)F)c1	-3%
Cc1ccc(S(=O)(=O)Nc2cnccc2C(=O)Nc2nc(-c3cccc(C)c3)cs2)cc1	3%
Cc1ccc(S(=O)(=O)Nc2cnccc2C(=O)Nc2nc(-c3ccc(-c4ccccc4)cc3)cs2)cc1	3%
COc1ccc(-c2nc3ccccc3s2)cc1OC	i
COc1ccc(CC(=O)N2CCC(c3n[nH]c(=O)n3Cc3ccc(F)cc3)CC2)cc1	i
Nc1ccccc1	0%
CCCCCS(=O)(=O)c1oc(-c2cccs2)nc1S(=O)(=O)c1ccc(C)cc1	-16%
COc1cccc(CN2C[C@@H](CO)[C@H](NC(=O)C3CCC3)C2)c1	-14%
O=C1Cc2cc(S(=O)(=O)N3CCN(c4ccc(CO)cc4)CC3)ccc2N1	i

Screening data from PubChem.
